PubChem BioAssay (EPA / NIEHS)
Calls of active or inactive are those of the source. Rule for the calls: active = hit-call score of the fitted dose curve at least 0.9, where 1 is the maximum; inactive = score below 0.9.

Read-out: Interferon-gamma inducible Protein 10 (IP10), CXCL10 (gene 3627)
Assay: BSK_BE3C_IP10: BioMAP Diversity Plus: BE3C Assay for Interferon-gamma inducible Protein 10 (IP10) Biomarker Activity (AID 2283034)
Details: primary human bronchial epithelial cells; actives raise or lower the signal
Method: BSK_BE3C is a cell-based, multiplexed-readout assay that uses bronchial epithelial cell, a human lung primary cell, with measurements taken at 24 hours after chemical dosing in a 96-well plate.BSK_BE3C_IP10 is an assay component measured in the BSK_BE3C assay. It measures IP-10 antibody related to regulation of gene expression using ELISA technology.Data from the assay component BSK_BE3C_IP10 was analyzed into 1 assay endpoint. This assay endpoint, BSK_BE3C_IP10, was analyzed with bidirectional fitting relative to DMSO as the negative control and baseline of activity. Using a type of binding reporter, gain or loss-of-signal activity can be used to understand changes in the signaling as they relate to the gene CXCL10. Furthermore, this assay endpoint can be referred to as a primary readout, because this assay has produced multiple assay endpoints where this one serves a signaling function. To generalize the intended target to other relatable targets, this assay endpoint is annotated to the cytokine intended target family, where the subfamily is chemotactic factor.
The levels of cell surface (or secreted, indicated by the prefix "s") biomarker endpoints were measured by ELISA. Overt cytotoxicity to cells in confluent adherent cultures (all systems other than the BT system) was assessed by measuring total protein levels using sulforhodamine B (SRB) staining in parallel cultures at the time of biomarker measurements, indicated as SRB endpoints. For proliferation assays for adherent cell types, individual cell types are cultured at sub-confluence and relative cell numbers quantified by SRB staining at time points optimized for each system (48 h: 3C and CASM3C systems; 72 h: BT and HDF3CGF systems; 96 h: SAg system). SRB was performed by staining cells with 0.1% SRB after fixation with 10% TCA and reading wells at 560 nm.Viability and proliferation of PBMC (T cells) was quantified by Alamar Blue reduction for the SAg and BT systems. For PBMC viability (referred to as PBMC Cytotoxicity within the assay endpoint names), cells were plated (75,000/well in a 96-well plate) and then chemical samples added for 1 h before addition of activators, SEB and TSST-1 (20 ng/mL final concentration each). Cells were incubated for 90 h. Then, Alamar Blue (20 uL/well) (Invitrogen, Cat DAL1100) was added for 6 h, and the plates were read with a fluorescence microplate reader at 546/580 nm (excitation/emission). For PBMC proliferation, cells were plated and activated as above but incubated for only 16 h prior to addition of Alamar Blue. Plates were read after 6 h.

| Compound | AC50 | outcome |
| --- | --- | --- |
| CON=C(C(=O)OC)c1ccccc1CON=C(C)c1cccc(C(F)(F)F)c1 | 20 µM (active) |  |
| CN(C)NC(=O)CCC(=O)O |  | inactive |
| COP(=O)(OC)OC(Br)C(Cl)(Cl)Br (stereo not given) | 30.3 µM (active) |  |
| COP(=O)(OC)C(O)C(Cl)(Cl)Cl (stereo not given) |  | inactive |
| CCOC(=O)COc1cc(-c2nn(C)c(OC(F)F)c2Cl)c(F)cc1Cl |  | inactive |
| Nc1c(Cl)cc([N+](=O)[O-])cc1Cl |  | inactive |
| COP(=O)(NC(C)=O)SC (stereo not given) |  | inactive |
| CSc1nc(NC(C)C)nc(NC(C)C)n1 |  | inactive |
| CCCSP(=O)(OCC)Oc1ccc(Br)cc1Cl (stereo not given) | 29.1 µM (active) |  |
| CCC(=O)Nc1ccc(Cl)c(Cl)c1 | 27.2 µM (active) |  |
| Cc1nn(-c2cc(NS(C)(=O)=O)c(Cl)cc2Cl)c(=O)n1C(F)F |  | inactive |
| COP(=O)(OC)SCn1c(=O)oc2cc(Cl)cnc21 | 31.2 µM (active) |  |
| CC(Oc1cccc(Cl)c1)C(=O)O (stereo not given) |  | inactive |
| COc1cc(OC)nc(Sc2cccc(Cl)c2C(=O)O)n1 |  | inactive |
| CC1=NNC(=O)N(/N=C/c2cccnc2)C1 |  | inactive |
| CCCCOC(=O)[C@@H](C)Oc1ccc(Oc2ccc(C#N)cc2F)cc1 |  | inactive |
| CNC(=O)Oc1cccc2c1OC(C)(C)O2 |  | inactive |
| CCCCN(CC)c1c([N+](=O)[O-])cc(C(F)(F)F)cc1[N+](=O)[O-] | 29.9 µM (active) |  |
| CCC(CC)Nc1c([N+](=O)[O-])cc(C)c(C)c1[N+](=O)[O-] |  | inactive |
| CCC(=NOC/C=C/Cl)C1=C(O)CC(C2CCOCC2)CC1=O (stereo not given) |  | inactive |

| Compound | AC50 | outcome |
| --- | --- | --- |
| CCc1cnc(C2=NC(C)(C(C)C)C(=O)N2)c(C(=O)O)c1 (stereo not given) |  | inactive |
| CN1COCN(Cc2cnc(Cl)s2)C1=N[N+](=O)[O-] |  | inactive |
| CSC1=N[C@@](C)(c2ccccc2)C(=O)N1Nc1ccccc1 |  | inactive |
| C#CCC1=C(C)C(OC(=O)C2C(C=C(C)C)C2(C)C)CC1=O (stereo not given) | 27.1 µM (active) |  |
| CC1(C(=O)Nc2ccc(O)c(Cl)c2Cl)CCCCC1 |  | inactive |
| C[Si](Cn1cncn1)(c1ccc(F)cc1)c1ccc(F)cc1 |  | inactive |
| CCCCSP(=O)(SCCCC)SCCCC |  | inactive |
| CC(COc1ccc(Oc2ccccc2)cc1)Oc1ccccn1 (stereo not given) |  | inactive |
| CSc1nnc(C(C)(C)C)c(=O)n1N | 7.16 µM (active) |  |
| FC(F)C(F)(F)OCC(Cn1cncn1)c1ccc(Cl)cc1Cl (stereo not given) | 26.4 µM (active) |  |
| CCOC(=O)CC(SP(=O)(OC)OC)C(=O)OCC (stereo not given) |  | inactive |
| C=C(C)[C@H]1Cc2c(ccc3c2O[C@@H]2COc4cc(OC)c(OC)cc4[C@@H]2C3=O)O1 | 20 µM (active) |  |
| CNc1cnn(-c2cccc(C(F)(F)F)c2)c(=O)c1Cl |  | inactive |
| CCCOCC(=Nc1ccc(Cl)cc1C(F)(F)F)n1ccnc1 | 32.3 µM (active) |  |
| CN(C)C(=O)Nc1cccc(C(F)(F)F)c1 |  | inactive |
| CCOP(=O)(SC(C)CC)N1CCSC1=O (stereo not given) |  | inactive |
| CC(C1CC1)C(O)(Cn1cncn1)c1ccc(Cl)cc1 (stereo not given) |  | inactive |
| CNC(=O)ON=C(C)SC |  | inactive |
| C[N+]1(C)CCCCC1 |  | inactive |
| O=c1ccc(=O)[nH][nH]1 |  | inactive |
